Compound activity from PubChem.
D2 PAM-1 = positively modulates the human D2 dopamine receptor allosterically; HEK293 T-REx D2, calcium flux, EC20 dopamine potentiation; 340,000 compounds, 0.34% hits; P14416; potentiation, % at 10 µM; AID 485347;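 active = potentiation over 3 SD above the plate norm, cut at about 30% in these data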; also: 0% is about no effect
Target sequence (P14416 whole entry, looked up): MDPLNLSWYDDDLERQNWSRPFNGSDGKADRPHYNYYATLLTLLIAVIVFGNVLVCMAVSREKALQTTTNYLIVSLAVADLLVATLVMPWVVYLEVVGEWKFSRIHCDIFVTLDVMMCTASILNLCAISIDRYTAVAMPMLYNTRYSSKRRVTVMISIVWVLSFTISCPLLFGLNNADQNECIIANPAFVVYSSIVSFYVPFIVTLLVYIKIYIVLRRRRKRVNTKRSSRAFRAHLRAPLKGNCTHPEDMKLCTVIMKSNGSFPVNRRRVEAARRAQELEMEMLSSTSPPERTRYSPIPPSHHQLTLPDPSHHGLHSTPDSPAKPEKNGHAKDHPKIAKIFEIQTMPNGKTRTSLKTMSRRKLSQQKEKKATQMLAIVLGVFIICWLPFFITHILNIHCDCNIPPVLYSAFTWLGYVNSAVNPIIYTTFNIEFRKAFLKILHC
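Using a no-wash calcium dye in inducible, force-coupled HEK293 Trex cells expressing D2, we tracked fluorescence each second for 180 s after compound, then for 180 s after EC20 dopamine to detect augmented signalling.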
D2 ag-1 = agonists of human D2 dopamine receptor; P14416; HEK293 T-REx D2 cells, calcium flux agonist mode; activation, % at 2 µM; 340,000 compounds, 0.53% hits; AID 485358;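 active = activation over 3 SD above normal in the single-dose calcium agonist read, cut at about 30% in these data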; also: 0% is about no effect
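Calcium-flux readout, 1 cycle/sec over 180 s following compound pin transfer, in inducible HEK293 Trex D2 cells (force-coupled); dopamine controls included. Positive calcium responses during this window marked compounds as potential agonists.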
D2 ag-2 = human D2 receptor agonism in beta-arrestin assay. P14416. 360,000 compounds, 0.084% hits. DiscoveRx PathHunter D2 beta-arrestin, luminescence, 90 min; 100% = 57 uM dopamine signal. AID 624465. activation, % (concentration not given with the values); in the data active = activation above about 40%; inconclusive = between about 15% and that limit
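DiscoveRx PathHunter D2 beta-arrestin cells (2,100/well) attached overnight, then compound-stimulated 90 min at 37 C in HBSS/10 mM HEPES/0.1% Tween-20 buffer; beta-galactosidase complementation read by luminescence after 1 h at ambient temperature. Dopamine 57 uM final (EC100) as control.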
D2 antagonist = antagonists of human D2 dopamine receptor | HEK293 TREx D2 cells, calcium flux, dopamine EC80 | inhibition, % at 10 µM | 340,000 compounds, 2% hits; in the data active = inhibition above about 30%; inactive = below that, where a call was filed; also: 0% is about no effect
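Compounds are added to dye-loaded, induced HEK293 T-REx cells coupled to calcium release via D2; after a 3 min kinetic read an EC80 dopamine stimulus is given and fluorescence is recorded for 3 more min.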
D2 PAM-2 = positive allosteric modulators of human D2 dopamine receptor; P14416; DiscoveRx D2 beta-arrestin cells, luminescence, 90 min; 100% = 57 uM dopamine signal; potentiation, % (concentration not given with the values); 360,000 compounds, 0.23% hits; AID 624464; in the data active = potentiation above about 50%; inconclusive = mostly about 30% to 49%
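PathHunter D2 cells, attached overnight at 37 deg C, received compound in DMSO plus dopamine at EC20 (50 nM final) for 90 min at 37 deg C. Beta-arrestin recruitment was read as luminescence after 1 h with detection reagent at ambient temperature.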
The depositor's hits bear a star; ? = inconclusive; . = not tested or not shown. A selection: hits, their analogues and other compounds. The true share with any hit is near 2.4%.

SMILES	D2 PAM-1	D2 ag-1	D2 ag-2	D2 antagonist	D2 PAM-2
COc1ccc(C2CN=NC23CCCc2ccccc2C3=O)cc1 (configuration not stated)	-5.5	-1.0	4.3	-17.6	63.9*
Cc1oc2ncn(CC(C)C)c(=O)c2c1C(=O)NC(C)c1ccccc1 (configuration not stated)	4.0	-2.0	.	.	.
COc1ccccc1Nc1nc(N)nc(CN2CCN(c3ccccc3F)CC2)n1	18.6	-1.3	1.4	-6.8	-29.1
CCNC(=O)COC(=O)C1CCN(S(=O)(=O)c2ccc3c(c2)OCCO3)CC1	9.2	-0.5	0.0	6.0	3.5
O=C(c1cccs1)c1cn(CCOc2ccccc2Cl)c2ccccc12	10.6	0.8	.	.	.
COc1ccc(C(=O)O/N=C(\N)c2ccc(Cl)cc2)cc1	0.9	-0.3	?	-18.2	0.0
CCn1cc2nc(SCC(=O)Nc3ccccc3F)n(Cc3ccc(C)cc3)c(=O)c2n1	-0.6	-0.2	.	.	.
COc1ccc2c(CNCCc3ccccc3OC)c(C(=O)O)n(Cc3ccc(F)cc3Cl)c2c1	-1.7	0.5	.	.	.
Cc1ccc(NC(=O)CSc2nnc(-c3cnccn3)n2Cc2ccco2)cc1	-6.5	-4.3	-2.1	32.0*	-14.3
COc1ccc(OCC(=O)Nc2ccccc2C(=O)OCc2cc(=O)n3nc(C)sc3n2)cc1	1.9	.	.	.	.
CCOc1ccc(CC(=N)C2=C(O)CC(C)(C)CC2=O)cc1OCC	2.6	1.0	-3.6	-16.0	-5.0
COc1ccccc1CCNS(=O)(=O)c1ccc(N2CCCCS2(=O)=O)cc1	3.4	-1.3	.	.	.
O=C(O)CCCC(=O)Nc1cccc([N+](=O)[O-])c1	37.9*	-1.1	-0.8	-14.1	-6.8
CCOc1ccc(NC(=O)C2CCN(C(=O)N3CC(C)Oc4ccc(Cl)cc43)CC2)cc1 (configuration not stated)	.	0.2	.	.	.
c1csc(C2=Nn3c(nnc3-c3ccncc3)SC2)c1	31.6*	0.8	-1.7	20.5	19.6
O=[N+]([O-])c1cc([N+](=O)[O-])c(Oc2cccnc2Br)cc1NN1CCCCC1	-3.5	-0.4	0.8	34.8*	3.6
COc1ccc(N2CCN(C(=O)c3cc(S(=O)(=O)N4CCCCCC4)ccc3OC)CC2)cc1	-9.2	0.4	-2.0	39.8*	-20.9
Cc1cccc(N=c2c([N+](=O)[O-])nn(-c3ccc(Cl)cc3)n2O)c1	2.0	0.6	10.6	9.9	?
Cc1ccc(CN2CCN(/N=C/c3cccs3)CC2)cc1	-24.6	-0.7	-1.2	33.8*	-29.6
COc1ccccc1NC(=O)NCC(c1ccco1)N1CCCCC1 (configuration not stated)	-15.3	0.1	-4.3	38.8*	-28.3
CC(C)C(c1nnnn1Cc1ccc(F)cc1)N1CCN(C2CCCC2)CC1 (configuration not stated)	8.4	0.0	-4.4	55.9*	-3.0
COc1cccc(CNC(=O)C2CCCN(S(=O)(=O)c3ccc4c(ccn4C)c3)C2)c1OC (configuration not stated)	11.0	0.2	.	.	.
O=C(c1ccc(NC(=O)C2(c3ccccc3)CCOCC2)cc1)N1CCOCC1	7.3	-0.5	-1.2	31.7*	-2.4
NC(=O)C1(N2CCCCC2)CCN(Cc2ccc(Br)cc2)CC1	-25.1	0.4	-1.7	36.8*	-18.0
CC(C)[C@H](CO)Nc1nc(Nc2ccc(Cl)c(C(=O)O)c2)c2ncn(C(C)C)c2n1	-4.0	0.0	-1.9	38.8*	-4.9
SMILES	D2 PAM-1	D2 ag-1	D2 ag-2	D2 antagonist	D2 PAM-2
CCOC(=O)C1(Cc2ccccc2)CCN(Cc2cnn(-c3ccccc3)c2)CC1	-18.3	-1.0	-5.1	33.3*	-16.7
CCOC(=O)c1ccc(NC2SC(=O)N(Cc3cccc(C(=O)O)c3)C2=O)cc1 (configuration not stated)	6.0	.	.	.	.
Cc1ccc(-c2nc(CS(=O)(=O)CC(=O)Nc3ccc(Br)cc3F)c(C)o2)cc1	-9.4	-1.1	.	.	.
CC(=O)c1ccc(N2CCN(C(=O)c3ccc(-c4ccccc4)cc3)CC2)cc1	1.4	-0.5	-2.0	-0.6	-4.4
O=C(NCCc1ccccc1Cl)c1cc2ccccn2n1	-3.3	0.5	.	.	.
Cc1ccc(CNc2ccc(N3CCOCC3)cc2)s1	-9.8	-1.4	2.1	7.6	18.5
O=C(CCc1ccc(O)c(O)c1)N/N=C/c1cc2c(cc1[N+](=O)[O-])OCO2	-1.4	0.9	?	-5.3	2.2
COc1ccc(CC(=O)NCC2CCCN(Cc3cccc(C(F)(F)F)c3)C2)cc1 (configuration not stated)	0.6	2.2	-3.2	-15.2	-31.1
C/C(CCc1ccc2c(c1)OCO2)=N\N=C1\NC(=O)CC(C(=O)Nc2ccccc2F)S1 (configuration not stated)	14.6	-0.3	-1.2	40.4*	-5.2
COc1ccc(/C=N/NC(=O)c2ccc(Br)cc2)c(OC)c1	-28.4	0.5	-0.2	33.1*	-19.5
COc1cc2c(cc1OC)-c1nnnn1C(C)(C)C2	-0.6	0.2	1.2	-0.8	-5.0
COc1ccc(C(CNC(=O)c2oc3c(Cl)cccc3c2C)N2CCCC2)cc1 (configuration not stated)	-21.3	0.3	-3.9	39.1*	-44.5
O=C(Cn1c(-c2cccs2)cc2ccccc21)NCc1ccccc1Br	0.4	-0.5	.	.	.
Cc1nn2c(=O)cc(COC(=O)c3ccc(NC(=O)c4cccc(Br)c4)cc3)nc2s1	4.3	1.4	.	.	.
CCCCOCc1cc(CN2CCN(c3cccc(Cl)c3)CC2)c(O)c2ncccc12	-16.6	-0.7	.	.	.
CC(=O)OC[C@H]1O[C@H](CCO/N=C(\C)CCN2CCCc3nc(C)c(C)cc32)C=C[C@@H]1OC(C)=O	-23.7	65.0*	.	78.2*	.
S=c1[nH]nc(-c2ccccc2)n1/N=C/c1ccc(Cl)cc1	-1.1	-1.7	7.9	-6.6	-16.7
Cn1c(SCC(=O)NCc2ccc(F)cc2)ncc(C(=O)Nc2ccccc2)c1=O	9.0	-0.2	-4.5	32.1*	-33.1
CCOC(=O)C(NC(=O)c1ccc(OC)cc1)(Nc1cc(C)on1)C(F)(F)F (configuration not stated)	-4.4	-0.6	0.0	8.7	-5.8
O=C(Nc1c(Cl)cccc1Cl)c1cc(-c2cccc(O)c2)on1	10.2	-0.5	.	.	.
CCCn1c(N)c(N(CCOC)C(=O)c2ccccc2)c(=O)[nH]c1=O	-11.1	1.3	-0.6	55.4*	-0.8
CCOc1ccc(CNc2ccc(N3CCN(Cc4ccccc4)CC3)cc2)cc1	-8.4	0.0	2.7	59.0*	-23.1
COc1ccc(S(=O)(=O)N2CCCCCC2)cc1C(=O)N1CCN(c2ccc(F)cc2)CC1	.	.	9.0	.	-3.4
CC(Sc1nnc(-c2cc3ccccc3o2)n1-c1ccccc1)C(=O)O (configuration not stated)	-2.9	0.1	-2.5	45.0*	2.5
C=CCC(NCc1ccccc1)c1ccco1 (configuration not stated)	40.7*	0.1	-3.0	-12.8	1.7
Clc1ccccc1CN(Cc1ccccc1)C(c1cccs1)c1nnnn1C1CCCC1 (configuration not stated)	-6.3	0.1	-5.1	50.0*	-17.3
